Results reported in ChEMBL document CHEMBL3433997, “St. Jude Leishmania screening dataset” (2016).

Assays:
Format in all cases: functional
[1] = target: Solute carrier family 2, facilitated glucose transporter member 1 (Homo sapiens) (UniProt P11166); experiment: ST_JUDE_LEISH: Cytotoxicity at 2uM final concentration against transgenic Leishmania Mexicana promastigotes LmGLUT1 that are glucose transport deficient and complemented with the human glucose transporter GLUT1. Activity is measured by DNA content using SYBR green in vitro
[2] = target: Hexose transporter 1 (Plasmodium falciparum) (UniProt O97467); experiment: ST_JUDE_LEISH: Cytotoxicity at 2uM final concentration against transgenic Leishmania Mexicana promastigotes LmPfHT that are glucose transport deficient and complemented with the Plasmodium falciparum hexose transporter. Activity is measured by DNA content using SYBR green in vitro
[3] = target: Glucose transporter (Leishmania mexicana) (UniProt O61059); experiment: ST_JUDE_LEISH: Cytotoxicity at 2uM final concentration against transgenic Leishmania Mexicana promastigotes LmGT2 that are glucose transport deficient and complemented with the L. Mexicana glucose transporter 2. Activity is measured by DNA content using SYBR green in vitro

Solute carrier family 2, facilitated glucose transporter member 1 (Homo sapiens), sequence (P11166 whole entry): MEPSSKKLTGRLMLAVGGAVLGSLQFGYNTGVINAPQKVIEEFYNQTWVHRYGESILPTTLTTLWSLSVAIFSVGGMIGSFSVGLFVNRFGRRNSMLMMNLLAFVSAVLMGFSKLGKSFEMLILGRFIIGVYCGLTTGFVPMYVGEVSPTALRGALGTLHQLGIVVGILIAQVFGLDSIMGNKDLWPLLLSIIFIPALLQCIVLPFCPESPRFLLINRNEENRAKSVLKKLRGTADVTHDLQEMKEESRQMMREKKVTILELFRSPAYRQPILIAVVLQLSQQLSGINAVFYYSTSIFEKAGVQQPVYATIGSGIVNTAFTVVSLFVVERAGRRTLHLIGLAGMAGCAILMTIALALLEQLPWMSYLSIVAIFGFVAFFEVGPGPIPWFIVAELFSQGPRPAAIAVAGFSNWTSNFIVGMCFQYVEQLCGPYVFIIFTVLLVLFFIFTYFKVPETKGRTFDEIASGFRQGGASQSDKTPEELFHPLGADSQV

Structure (SMILES) | inhibition [1] [%] | inhibition [2] [%] | inhibition [3] [%]
O=C(Nc1ccc(Cn2ncc(N3CCCNCC3)c(Cl)c2=O)cc1)Nc1cc(C(F)(F)F)cc(C(F)(F)F)c1 | 2.99 | 1 | 1.99
c1cc(COc2ccc(C3=NCCN3)cc2)nc(COc2ccc(C3=NCCN3)cc2)c1 | 4.95 | 5.66 | -0.59
O=C(CN1CCN(C(C(=O)Nc2cc(C(F)(F)F)ccc2Cl)c2ccccc2)CC1)NC1CC1 (stereo not drawn) | 0.74 | 2.72 | 3.2
CC1CN(c2cnn(Cc3cccc(NC(=O)Nc4ccc(-c5ccccc5)cc4)c3)c(=O)c2Cl)CC(C)N1 (stereo not drawn) | 8.54 | 5.56 | 7.15
CN1CCc2cc(O)c(NS(=O)(=O)c3ccc(-c4ccc(Cl)cc4)cc3)cc2CC1 | 12.4 | 9.38 | 9.99
O=C(Nc1cccc(CN2CCCN(Cc3ccc(O)cc3)CC2)c1)c1ccc2ccccc2c1 | 4.27 | 4.08 | 3.93
COc1cccc(-c2ccc3c(-c4cccc(NC(C)=O)c4)cnc(N)c3c2)c1 | 5.41 | 4.32 | 3.78
O=C(NCCCCN1CCC(c2ccc3c(c2O)CCCC3)CC1)c1ccc(NC(=O)c2ccc(Cl)cc2)cc1 | 1.7 | 2.56 | 0.97
FC(F)(F)c1ccc2[nH]c(-c3cccc(-c4ccc(CNCc5ccccc5)cc4)c3)nc2c1 | -0.08 | -1.13 | -0.47
O=C(NCCc1ccccc1F)c1cc(Br)cc(N2CCN(c3ccncc3)CC2)c1 | 0.33 | 2.34 | -0.08
COc1ccc(C(=O)Nc2ccc(-c3ccc([N+](=O)[O-])cc3)cc2)cc1CCCN(C)C | 2.83 | 3.93 | 2.45
